Unmarked numbers belong to inactive results. Calls follow the shape of the dose curve; as a rule, active = well fitted curve in the direction sought with a large enough effect; inactive = no such curve, though single readings can be large or run the other way.
target: Lysosomal alpha-glucosidase (Homo sapiens) (UniProt P10253); assay: qHTS Assay for Inhibitors and Activators of N370S glucocerebrosidase as a Potential Chaperone Treatment of Gaucher Disease: Alpha-Glucosidase Counterscreen; conditions: purified human alpha-glucosidase, 4MU-alpha-glucoside fluorescence
Source text: NIH Chemical Genomics Center [NCGC] NIH Molecular Libraries Probe Production Centers Network [MLPCN] MLPCN Grant: MH086442-01 Assay Submitter (PI): Wei Zheng Glucocerebrosidase (GC) catalyzes the hydrolysis of beta-glucocerebroside to glucose and ceramide in lysosomes. Mutations in the glucocerebrosidase gene result in Gaucher disease, an autosomal recessive lysosomal storage disorder. Many of the mutations encountered in patients with Gaucher disease are missense alterations that may cause misfolding, decreased stability and/or mistrafficking of this lysosomal protein. […] These inhibitors include iminosugar analogs and three non-iminosugar inhibitors identified from a previous HTS of 62,000 compounds with the wild type recombinant enzyme. However, the enhancement of enzyme activity by the chaperone action of an enzyme inhibitor must be balanced against the direct inhibition of the enzyme. An enzyme activator could also function as a chaperone by binding to the enzyme and helping to correct its misfolding and mistrafficking. While activators for GC have not yet been identified, they may have better therapeutic potential than inhibitors. Therefore the discovery and development of chemical activators may provide a new strategy for the chaperone therapy. To characterize compound selectivity, selected hits from the primary screen were screened against purified alpha-glucosidase, a related sugar hydrolase. Alpha-glucosidase is responsible for hydrolysis of terminal, non-reducing 1,4-linked alpha-D-glucose residues with release of alpha-D-glucose.
NCGC Assay Protocol Summary: This is a fluorogenic enzyme assay with 4-methylumbelliferyl-alpha-D-[…] as the substrate and human alpha-glucosidase as the enzyme preparation. Upon the hydrolysis of this fluorogenic substrate, the resulting product, 1. 4-methyllumbelliferone, can be excited at 365 nm and emits at 440 nm which can be detected by a standard fluorescence plate reader. Data were normalized to the controls for basal activity (without enzyme) and 100% activity (with enzyme). The AC50 values were determined from concentration-response data modeled with the standard Hill equation. Assay buffer: 50 mM citric acid (titrated with potassium phosphate to pH 5.0), 0.005% Tween-20, pH 5.0. (pH 5.0 is an optimal condition for this enzyme assay) 1536-well assay protocol for the human alpha-glucosidase: (1) Add 2 ul/well of enzyme (4 nM final) (2) Add 23 nL compounds in DMSO solution. The final titration was 0.7 nM to 77 uM. (3) Add 1 ul of substrate (400 uM final) (4) Incubate at room temperature for 20 min. (5) Add 2 ul stop solution (1M NaOH and 1M Glycine mixture, pH 10) (6) Detect the assay plate in a ViewLux plate reader (PerkinElmer) with Ex=365 nm and Em=440nm. Keywords: Alpha-glucosidase, Pompe Disease, pharmacological chaperone, chaperone therapy, high throughput screening, alpha-glucosidase inhibitor, MLSMR, MLSCN, NIH Roadmap, qHTS and NCGC

SMILES	max response
O=S(=O)(c1ccc(F)cc1)N1CCN(c2nc(-c3ccc(F)cc3)nc3cc(Cl)ccc23)CC1	-3.75%
O=S(=O)(c1ccc(F)cc1)N1CCN(c2nc(-c3cccs3)nc3cc(Cl)ccc23)CC1	-15.8%
O=[N+]([O-])c1cccc(S(=O)(=O)N2CCN(c3nc(-c4ccccc4)nc4ccccc34)CC2)c1	-5.2%
O=S(=O)(c1ccc(Cl)cc1)N1CCN(c2nc(-c3ccccc3)nc3ccccc23)CC1	-10.6%
NS(=O)(=O)c1ccc(S(=O)(=O)N2CCN(c3nc(-c4ccccc4)nc4ccccc34)CC2)cc1	-7.36%
O=S(=O)(c1cccc(Cl)c1)N1CCN(c2nc(-c3cccs3)nc3ccccc23)CC1	-11.5%
O=S(=O)(c1ccc(OC(F)(F)F)cc1)N1CCN(c2nc(-c3ccccc3)nc3ccccc23)CC1	-5.72%
O=S(=O)(c1ccc(C(F)(F)F)cc1)N1CCN(c2nc(-c3ccccc3)nc3ccccc23)CC1	-6.24%
N#Cc1ccc(S(=O)(=O)N2CCN(c3nc(-c4ccccc4)nc4ccccc34)CC2)cc1	-5.2%
COc1ccc(-c2nc(N3CCN(S(=O)(=O)c4ccc(C)cc4)CC3)c3ccccc3n2)cc1	-0.975%
CC(C)(C)c1ccc(S(=O)(=O)N2CCN(c3nc(-c4cccs4)nc4ccccc34)CC2)cc1	-6.75%
O=S(=O)(c1ccccc1C(F)(F)F)N1CCN(c2nc(-c3ccccc3)nc3ccccc23)CC1	-7.6%
N#Cc1ccccc1S(=O)(=O)N1CCN(c2nc(-c3ccccc3)nc3ccccc23)CC1	-12.3%
O=S(=O)(c1ccc(Cl)cc1)N1CCN(c2nc(-c3ccc(F)cc3)nc3cc(Cl)ccc23)CC1	-5.47%
O=S(=O)(c1ccccc1F)N1CCN(c2nc(-c3cccs3)nc3ccccc23)CC1	-14.1%
O=S(=O)(c1ccc(F)cc1)N1CCN(c2nc(-c3ccccc3)nc3ccccc23)CC1	-3.53%
O=S(=O)(c1ccc2ccccc2c1)N1CCN(c2nc(-c3cccs3)nc3ccccc23)CC1	-7.23%
CC(C)(C)c1ccc(S(=O)(=O)N2CCN(c3nc(-c4ccccc4)nc4ccccc34)CC2)cc1	-7.51%
O=S(=O)(c1ccc(F)cc1)N1CCN(c2nc(-c3ccccc3)nc3cc(Cl)ccc23)CC1	-12.7%
O=[N+]([O-])c1ccccc1S(=O)(=O)N1CCN(c2nc(-c3cccs3)nc3ccccc23)CC1	-3.63%
O=S(=O)(c1ccc2c(c1)OCCO2)N1CCN(c2nc(-c3ccccc3)nc3ccccc23)CC1	-3.22%
O=[N+]([O-])c1ccc(S(=O)(=O)N2CCN(c3nc(-c4cccs4)nc4ccccc34)CC2)cc1	-5.9%
N#Cc1ccc(S(=O)(=O)N2CCN(c3nc(-c4cccs4)nc4ccccc34)CC2)cc1	-5.53%
COc1ccc(S(=O)(=O)N2CCN(c3nc(-c4cccs4)nc4ccccc34)CC2)cc1	-3.66%
COc1ccc(S(=O)(=O)N2CCN(c3nc(-c4ccccc4)nc4ccccc34)CC2)cc1	-14.8%
CCOC(=O)c1ccc(S(=O)(=O)N2CCN(c3nc(-c4cccs4)nc4ccccc34)CC2)cc1	-8.25%
Cc1ccc(-c2nc(N3CCN(S(=O)(=O)c4ccc(F)cc4)CC3)c3ccc(Cl)cc3n2)cc1	-14.5%
O=[N+]([O-])c1ccccc1S(=O)(=O)N1CCN(c2nc(-c3ccccc3)nc3ccccc23)CC1	-3%
O=S(=O)(c1ccc(F)cc1)N1CCN(c2nc(-c3cccs3)nc3ccccc23)CC1	-15.5%
CCOC(=O)c1ccc(S(=O)(=O)N2CCN(c3nc(-c4ccccc4)nc4ccccc34)CC2)cc1	-5.28%

— PubChem BioAssay AID2577 (National Center for Advancing Translational Sciences (NCATS), 2010)
